Experimental data: PubChem BioAssay AID777 (Sanford-Burnham Center for Chemical Genomics, 2007)
The whole screen tested about 96,000 compounds, of which about 19,000 (20%) were called active. A selection follows. A number with no mark means an inactive call.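 The calls were made as follows: active = blocking of liver enzyme CYP2C9 beyond about 50% at 5 µM (limit read from the data); inactive = the rest.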

target: Cytochrome P450 2C9 (Homo sapiens) (UniProt P11712); assay: blockers of cytochrome P450 2C9 activity – biochemical, luminescence, ADME assay, primary screen (AID 777); details: CYP2C9 Supersomes, luciferin-H conversion, at 5 µM, active compounds read high
Sequence (P11712 whole entry, looked up): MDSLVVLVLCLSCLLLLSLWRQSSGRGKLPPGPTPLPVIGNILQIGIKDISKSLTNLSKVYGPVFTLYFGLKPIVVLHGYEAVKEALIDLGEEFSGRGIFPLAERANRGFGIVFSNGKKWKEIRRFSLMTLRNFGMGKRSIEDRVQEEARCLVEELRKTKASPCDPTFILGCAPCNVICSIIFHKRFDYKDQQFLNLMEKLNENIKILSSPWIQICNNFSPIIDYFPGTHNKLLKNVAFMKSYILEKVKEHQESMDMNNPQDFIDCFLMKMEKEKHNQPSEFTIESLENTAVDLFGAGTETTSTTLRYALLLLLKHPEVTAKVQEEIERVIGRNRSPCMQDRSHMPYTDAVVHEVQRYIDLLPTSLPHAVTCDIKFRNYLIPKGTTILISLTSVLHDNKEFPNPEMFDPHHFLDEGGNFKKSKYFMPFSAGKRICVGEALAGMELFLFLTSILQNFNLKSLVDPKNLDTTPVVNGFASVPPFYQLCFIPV

Q: With Cc1ccc(SCCC(=O)OCC(=O)Nc2ncc(Cl)cc2Cl)cc1 as the molecule, how does the inhibition read?
A: The inhibition was 37.2%.

Q: Which inhibition does the source give for O=C(c1cccnc1NCc1ccccc1)N1CCOCC1 here?
A: The inhibition was 4%.

Q: Which inhibition does the source give for Clc1ccc(C=NC23CN4CN(CN(C4)C2)C3)cc1 here?
A: Its inhibition is 1.1%.

Q: O=C(NCc1ccc(Cl)c(Cl)c1)c1cccnc1 was tested. Which inhibition did it give?
A: The inhibition was 14.6%.

Q: For O=C(O)C1CCCN(S(=O)(=O)c2cccc3cccnc23)C1 (stereo not given), which inhibition is on record?
A: Its inhibition is -20.2%.

Q: How did the inhibition turn out when COc1ccc(CC(NC(C)=O)C(=O)NC2CCN(C(=O)Nc3ccc(C#N)cc3)CC2)cc1OC (stereo not given) was run?
A: The inhibition was 9.3%.

Q: With COc1ccc(CCn2c(-c3ccco3)nc3nc4ccccc4nc32)cc1OC as the molecule, how does the inhibition read?
A: The inhibition was 34.7%.

Q: COCc1nc2ccccc2n1Cc1ccccc1Br was tested. Which inhibition did it give?
A: The inhibition was 14.7%.

Q: Which inhibition does the source give for COc1ccc(N2CCN(Cc3cc(=O)oc4ccc5ccccc5c34)CC2)cc1 here?
A: Its inhibition is 22.6%.

Q: O=C1CC(c2cccc(Br)c2)C2=C(CCCC2=O)N1 (stereo not given) was tested. Which inhibition did it give?
A: Its inhibition is 10.3%.

Q: CN1CCN(c2ccc(NC(=O)COc3ccc(Cl)cc3Cl)cc2)CC1 was tested. Which inhibition did it give?
A: The inhibition was -16.8%.

Q: Which inhibition does the source give for COc1ccc(Oc2coc3cc(OC(=O)c4cncc(Br)c4)ccc3c2=O)cc1 here?
A: Its inhibition is -54.5%.

Q: For CC(C)c1nnc(NC(=O)C2CCCN2S(=O)(=O)c2ccc(Cl)cc2)s1 (stereo not given), which inhibition is on record?
A: Its inhibition is 86.2% (active).

Q: Cc1ccc(-c2noc(-c3ccccc3C(=O)NCC3CCCO3)n2)cc1 (stereo not given) was tested. Which inhibition did it give?
A: Its inhibition is 70.8% (active).

Q: For Cc1cc2c(c(=O)n1Cc1ccco1)C(c1ccccc1)C(C#N)=C(N)O2 (stereo not given), which inhibition is on record?
A: Its inhibition is 1.2%.

Q: How did the inhibition turn out when COc1cc(OC)c(C(=O)NC2CC(C)(C)NC(C)(C)C2)cc1OC was run?
A: Its inhibition is -0.9%.

Q: With Cc1ccc(/C=N/NC(=O)Cn2nc(C)c(Br)c2C)o1 as the molecule, how does the inhibition read?
A: The inhibition was 23.7%.

Q: How did the inhibition turn out when Cc1cc(C)nc(SC(C)C(=O)N/N=C/c2cccs2)n1 (stereo not given) was run?
A: The inhibition was 41.1%.

Q: O=S(=O)(NCc1ccccc1Cl)c1cnc[nH]1 was tested. Which inhibition did it give?
A: The inhibition was 28.8%.

Q: How did the inhibition turn out when CCOc1cc(S(=O)(=O)NCc2ccc3c(c2)OCO3)ccc1F was run?
A: Its inhibition is 61% (active).

Q: How did the inhibition turn out when O=C(CSc1nnc(-c2ccco2)n1-c1ccccc1)NCCc1ccccc1 was run?
A: Its inhibition is 30.9%.

Q: CCc1ccc(Nc2ncc3c(n2)CC(c2ccco2)CC3=O)cc1 (stereo not given) was tested. Which inhibition did it give?
A: Its inhibition is 8.9%.

Q: For CCN(c1ccccc1)S(=O)(=O)c1cccc(C(=O)O)c1, which inhibition is on record?
A: The inhibition was 33.3%.

Q: Which inhibition does the source give for CC(C)c1ccc(Nc2ncccc2C#N)cc1 here?
A: Its inhibition is 3.6%.

Q: Which inhibition does the source give for N#CCCN1CCN(S(=O)(=O)c2ccc(S(=O)(=O)NC3CCCCC3)cc2)CC1 here?
A: The inhibition was 58% (active).

Q: Which inhibition does the source give for O=C(Nc1cccc2ccccc12)N1CCN(Cc2ccc3c(c2)OCO3)CC1 here?
A: The inhibition was 38.9%.

Q: Cc1ccccc1N1C(=O)C2ON(c3ccccc3)C(c3ccncc3)C2C1=O (stereo not given) was tested. Which inhibition did it give?
A: Its inhibition is 65.9% (active).

Q: How did the inhibition turn out when O=C(CC(O)(C(F)(F)F)C(F)(F)F)Nc1ccc(Cl)c(Cl)c1 was run?
A: The inhibition was 65% (active).

Q: CCOC(=O)N1CCN(CC(=O)c2ccc3c(c2)CCN3)CC1 was tested. Which inhibition did it give?
A: Its inhibition is -1.9%.

Q: With COc1cccc(-c2cc3nc4c(c(N5CCC6(CC5)OCCO6)n3n2)CCCC4)c1 as the molecule, how does the inhibition read?
A: Its inhibition is 49.8%.

Q: For O=C(Nc1ccc(N2CCN(C(=O)c3ccccc3)CC2)c(Cl)c1)c1cccnc1, which inhibition is on record?
A: Its inhibition is 31.6%.

Q: CSc1ccc(S(=O)(=O)Nc2cccc(F)c2)cc1 was tested. Which inhibition did it give?
A: The inhibition was 93.8% (active).

Q: CCNc1nc(N)nc(Oc2ccc(OCC)nn2)n1 was tested. Which inhibition did it give?
A: Its inhibition is -26.3%.

Q: How did the inhibition turn out when COc1ccc(N2C(=O)C3CCCN3C2c2cc(OC)c(OC)cc2OC)cc1 (stereo not given) was run?
A: Its inhibition is -1.9%.

Q: For Cc1nc(NC2=NC(C(=O)Nc3ccc(Cl)cc3)CC(=O)N2)nc2ccccc12 (stereo not given), which inhibition is on record?
A: Its inhibition is 1.6%.

Q: CCCc1nc2ccccc2c(C(=O)OCC(=O)c2ccc3c(c2)NC(=O)CO3)c1CC was tested. Which inhibition did it give?
A: The inhibition was -20.4%.

Q: Cc1c(C(=O)OCC(=O)N(CCC#N)c2ccccc2)oc2c1ccc1ccccc12 was tested. Which inhibition did it give?
A: Its inhibition is -74.8%.

Q: With COCCNC(=O)COc1ccccc1C as the molecule, how does the inhibition read?
A: The inhibition was 4.4%.

Q: For COc1ccc(-c2c3c(=O)n(C)c(=O)n(C)c3cn2NC(C)=O)cc1, which inhibition is on record?
A: The inhibition was 1.5%.

Q: CN1CCN(C(=O)Cn2c(C(F)(F)F)nc3ccccc32)CC1 was tested. Which inhibition did it give?
A: Its inhibition is -8.1%.

Q: For CC1=C(C(=O)OCc2ccccc2)C(c2ccco2)n2ncnc2N1 (stereo not given), which inhibition is on record?
A: The inhibition was 17.6%.

Q: With N#Cc1cccc(NC(=O)CCC2CCCC2)c1 as the molecule, how does the inhibition read?
A: The inhibition was 56.8% (active).

Q: Which inhibition does the source give for Cc1ccc2nc(SC(C)C(=O)NCc3ccco3)[nH]c2c1 (stereo not given) here?
A: The inhibition was 44.2%.

Q: COc1ccc(OC)c(CNC(=O)C2CCCN(c3nc4ccccc4o3)C2)c1 (stereo not given) was tested. Which inhibition did it give?
A: Its inhibition is 44.8%.

Q: How did the inhibition turn out when CCCCSc1[nH]c(=O)c(C(=O)OCC)cc1C#N was run?
A: Its inhibition is 19.4%.

Q: With O=C(CN1CCN(C(=O)c2cccc(F)c2)CC1)Nc1ccccc1F as the molecule, how does the inhibition read?
A: The inhibition was 27.5%.

Q: CC(C(=O)N1CCOCC1)N1c2cccc3cccc(c23)S1(=O)=O (stereo not given) was tested. Which inhibition did it give?
A: The inhibition was -30.6%.

Q: COC(=O)CSc1nnc(-c2cccnc2)o1 was tested. Which inhibition did it give?
A: Its inhibition is -12.9%.

Q: COc1ccc(Cn2c(=O)sc3ccccc32)cc1OC was tested. Which inhibition did it give?
A: The inhibition was 29.2%.

Q: For O=S(=O)(Nc1ccccc1N1CCOCC1)c1ccc(Cl)s1, which inhibition is on record?
A: Its inhibition is 10.6%.

Q: Which inhibition does the source give for CC1Cc2ccccc2N1CC(=O)Nc1ccc2c(c1)OC(F)(F)O2 (stereo not given) here?
A: Its inhibition is 71.6% (active).

Q: COc1ccc(-c2cc(C(=O)NC(C(=O)O)C(C)C)c(C)o2)cc1OC (stereo not given) was tested. Which inhibition did it give?
A: The inhibition was 21%.

Q: For CCN(CC)C(=O)CSc1nnc(C2CCCCC2)o1, which inhibition is on record?
A: Its inhibition is 5.7%.

Q: For COc1cc(C2C(C(=O)Nc3ccccc3OC)=C(C)Nc3ncnn32)ccc1O (stereo not given), which inhibition is on record?
A: Its inhibition is 12.1%.

Q: Which inhibition does the source give for Cc1cccc(NC(=O)/C(=C\c2ccco2)NC(=O)c2ccccc2)c1 here?
A: The inhibition was 32.5%.

Q: Which inhibition does the source give for COC(=O)c1ccc(NC(=O)CN(c2ccc(C)cc2)S(=O)(=O)c2c(C)n[nH]c2C)cc1 here?
A: Its inhibition is 91.4% (active).

Q: With Cc1cccc(-n2cnc(C(=O)Nc3cccnc3)c2)n1 as the molecule, how does the inhibition read?
A: Its inhibition is 88.2% (active).

Q: Which inhibition does the source give for COCCNC(=O)C(c1ccc(C)o1)N(Cc1ccccc1)C(=O)Cn1nnc2ccccc21 (stereo not given) here?
A: Its inhibition is 16.2%.

Q: How did the inhibition turn out when O=C(CC1(O)C(=O)N(CN2CCOCC2)c2ccccc21)c1ccccc1 (stereo not given) was run?
A: Its inhibition is -1%.

Q: For Cc1cc(O)cc(O)c1C(=O)Cc1cnn(-c2ccccc2)c1, which inhibition is on record?
A: The inhibition was 63.4% (active).

Q: O=C1c2ccccc2-c2ncnc3c(N4CCOCC4)cc(N4CCOCC4)c1c23 was tested. Which inhibition did it give?
A: Its inhibition is 51.5% (active).

Q: For CCCCCCn1c(CN2CCCC(C)C2)nc2c1c(=O)n(C)c(=O)n2C (stereo not given), which inhibition is on record?
A: The inhibition was 9.5%.

Q: CC(C)(C)C(=O)CCN1C(=O)C2(OCCO2)c2ccccc21 was tested. Which inhibition did it give?
A: Its inhibition is 7.8%.

Q: For Cc1cc(C)c(C)c(S(=O)(=O)Nc2ccc(O)cc2)c1C, which inhibition is on record?
A: Its inhibition is -16.6%.

Q: How did the inhibition turn out when COc1cccc(NC(=O)CN(C)S(=O)(=O)c2ccc(C)cc2)c1 was run?
A: The inhibition was 19%.
